Assay results: PubChem BioAssay AID778 (Sanford-Burnham Center for Chemical Genomics, 2007)
Screen size: about 96,000 compounds; about 20,000 (21%) were called active.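 The calls were made as follows: active = CYP2C19 inhibition above a set limit at 5 µM in the primary screen (cut at about 50% in these data); inactive = the rest.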 These entries were drawn from the full list.

biological target: Cytochrome P450 2C19 (Homo sapiens) (UniProt P33261); experiment: blockers of cytochrome P450 2C19 activity – biochemical, luminescence, ADME assay, primary screen (AID 778); settings: CYP2C19 Supersomes, luciferin-H EGE luminescence, 30 min; at 5 µM; stronger effect = higher value;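 also: plate controls were negative control wells for no effect and 2.5 mM tranylcypromine positive control for full effect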
Sequence (P33261 whole entry, looked up): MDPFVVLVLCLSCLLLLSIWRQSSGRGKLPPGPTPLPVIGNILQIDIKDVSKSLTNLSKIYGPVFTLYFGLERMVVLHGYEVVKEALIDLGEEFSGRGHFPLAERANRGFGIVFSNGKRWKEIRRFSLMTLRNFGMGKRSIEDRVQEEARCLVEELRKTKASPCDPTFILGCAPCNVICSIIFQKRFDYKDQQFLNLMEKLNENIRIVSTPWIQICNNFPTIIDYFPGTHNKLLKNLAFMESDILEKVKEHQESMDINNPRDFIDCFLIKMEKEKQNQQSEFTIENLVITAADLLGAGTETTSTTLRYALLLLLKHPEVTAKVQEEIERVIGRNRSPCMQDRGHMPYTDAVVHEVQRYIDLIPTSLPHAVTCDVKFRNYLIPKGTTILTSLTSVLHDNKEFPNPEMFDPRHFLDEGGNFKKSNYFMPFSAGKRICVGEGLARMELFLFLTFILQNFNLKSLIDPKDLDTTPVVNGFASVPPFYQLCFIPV

SMILES | inhibition
Cc1ccsc1C(=O)OCC(=O)c1cc(C)n(CC2CCCO2)c1C (stereo not drawn) | 54.4% (active)
CCOC(=O)N1CCC(Nc2c(NCCN3CCN(c4cccc(Cl)c4)CC3)c(=O)c2=O)CC1 | 2.4% (inactive)
CN=C1SC(C(=O)O)CC(=O)N1C (stereo not drawn) | -3.4% (inactive)
Cc1ccnc(N2CCN(C(=O)CSc3nc4ccccc4nc3N3CCCCC3)CC2)c1 | 79.1% (active)
O=C(CSc1nnc(-c2cccnc2)n1Cc1ccco1)c1ccc(Cl)cc1 | 27.8% (inactive)
Cn1c(CNc2nc(-c3ccccc3)cs2)nnc1SCC(=O)c1ccccc1 | 86.5% (active)
COC(=O)C1=C(C)Nc2ncnn2C1c1cccnc1 (stereo not drawn) | -0.3% (inactive)
CCOc1ccc(NS(=O)(=O)c2ccc(OCC(=O)NCCCOC)cc2)cc1 | 2.3% (inactive)
CCn1c(NCCc2ccc(OC)c(OC)c2)nc2c1c(=O)n(C)c(=O)n2C | 1.8% (inactive)
COCCNC(=O)CN(C(=O)CCC(=O)Nc1cc(C)on1)c1ccc(C)cc1C | 11.8% (inactive)
CN(C)c1nc(N)nc(CSc2nnnn2-c2cccc3ccccc23)n1 | 24.3% (inactive)
CCC(C)Sc1nc(C)nc2c1c(=O)n(C)c(=O)n2C (stereo not drawn) | 32.5% (inactive)
Cc1ccc(NC(=S)Nc2ncccc2C)c(C)c1 | 86.3% (active)
COc1ccc(C)c(Cn2c(-c3nonc3N)nc3ccccc32)c1 | 18.5% (inactive)
COC(=O)C1=C(C)OC(N)=C(C#N)C1c1cc(OC)ccc1OC (stereo not drawn) | 53.3% (active)
COC(=O)c1ccc(CSc2ccc3nnc(-c4ccccc4)n3n2)o1 | 63.7% (active)
CSCCC(C(=O)NC1=NCCS1)N1C(=O)c2ccccc2C1=O (stereo not drawn) | 17.5% (inactive)
CCOC(=O)N1CCN(C(=O)CNC(=O)Cc2ccc(Cl)cc2)CC1 | 5.9% (inactive)
COc1ccc(-c2nc(-c3ccccc3)no2)c(OC)c1 | 12.8% (inactive)
CCOC(=O)c1c(N)sc(C(C)=O)c1C | 22.5% (inactive)
Cc1cc(NC(=O)CCC2COc3ccccc3O2)no1 (stereo not drawn) | 23.1% (inactive)
CC(NC(=O)c1cc(-c2ccccc2)on1)c1ccccc1 (stereo not drawn) | 13% (inactive)
COc1ccc(C(=O)CN(C(=O)c2ccc(Cl)cc2)N2C(=O)c3ccccc3C2=O)cc1 | 36% (inactive)
c1csc(-c2nc(-c3ccncc3)no2)c1 | 72.2% (active)
CCCn1c(C(O)c2cc(OC)ccc2OC)nc2ccccc21 (stereo not drawn) | 74.3% (active)

SMILES | inhibition
Cc1nc2c(-c3ccccc3)c(C)[nH]n2c(=O)c1Cl | -1% (inactive)
CCc1ccc2oc(-c3ccc(N)cc3)nc2c1 | -5.5% (inactive)
CC(C)c1nc2ccc(C(=O)O)cc2[nH]1 | 12.1% (inactive)
O=C(Nc1ccc(Br)c2cccnc12)c1ccc(Cn2cc([N+](=O)[O-])cn2)o1 | 20.2% (inactive)
O=C1NC(c2ccncc2)Nc2sc3c(c21)CCCC3 (stereo not drawn) | 82.8% (active)
COc1ccc(NC(=O)Nc2cccc3cccnc23)cc1 | 31% (inactive)
Cc1c(C(=O)Nc2ccccc2Cl)oc2ccc(S(=O)(=O)N3CCC4(CC3)OCCO4)cc12 | 7.5% (inactive)
COc1ccc(-c2nc3ccccc3n2CCC(C)C)cc1OC | 61.3% (active)
Fc1ccc2[nH]c3c(N4CCSCC4)ncnc3c2c1 | 58.5% (active)
Cc1ccccc1C(OCC(O)CN1CCCCC1CCO)c1ccccc1 (stereo not drawn) | 18% (inactive)
CCOc1ccc(CNC(=O)C2CCC(=O)N2C2CCCC2)cc1OC (stereo not drawn) | -0.1% (inactive)
N#CC1=C(N)Oc2c(sc3ccccc23)C1c1ccco1 (stereo not drawn) | 22.6% (inactive)
O=C(COc1ccc2oc3c(c2c1)CCCC3)Nc1ccccn1 | 21.2% (inactive)
O=C(NCCN1CCOCC1)[C@H](Cc1ccccc1)N1C(=O)c2ccccc2C1=O | -8.6% (inactive)
CS(=O)(=O)N1CCN(C(=O)Cc2ccccc2)CC1 | 16.8% (inactive)
c1nnc2c3c4c(sc3ncn12)CCC4 | 1.2% (inactive)
COc1ccc(Cl)cc1NC(=O)C1CC(=O)N(c2ccc(F)cc2)C1 (stereo not drawn) | 74.3% (active)
Cc1ccc(C)c(NC(=O)C2CCCN2C(=O)OC(C)(C)C)c1 (stereo not drawn) | 11.7% (inactive)
Cc1ccc(C(=O)N2CCCCCC2)cc1Br | 26.6% (inactive)
Cc1ccc(S(=O)(=O)N(C)CC(=O)NC2CCCC2)cc1 | 11.9% (inactive)
Cc1n[nH]c(=S)n1/N=C/c1ccc(Br)o1 | -3.6% (inactive)
CCCC1C(c2ccccc2)C(C#N)(C#N)C2(C#N)CC1(N)NC2=O (stereo not drawn) | 5% (inactive)
Cc1cn(COC/C=C/c2ccccc2)c(=O)[nH]c1=O | 24.1% (inactive)
Cc1nn(Cc2ccc(C(=O)N3N=C(C(F)F)CC3(O)C(F)F)cc2)c(C)c1[N+](=O)[O-] (stereo not drawn) | 10% (inactive)
COc1nc(NCc2ccc(Cl)cc2)nc(OC)n1 | 58.5% (active)

SMILES | inhibition
Cc1cc(C)cc(OCC(=O)Nc2nc3ccc([N+](=O)[O-])cc3s2)c1 | 19.6% (inactive)
CC1CCC(NS(=O)(=O)c2ccc3c(c2)n(C)c(=O)c(=O)n3C)CC1 (stereo not drawn) | 8.2% (inactive)
CCOc1c2ccc(C(=O)NCc3ccc(OC(F)(F)F)cc3)cc2nn1C | 13.9% (inactive)
CCOC(=O)C1CCCN(C(=O)CN(c2ccc(OC)cc2)S(=O)(=O)c2c(C)noc2C)C1 (stereo not drawn) | 12.3% (inactive)
OCCCN1c2ccccc2Nc2nnc(-c3ccccc3)cc21 | 39.5% (inactive)
COc1ccccc1N1CCN(C(=O)CN(Cc2ccc(Cl)cc2)S(C)(=O)=O)CC1 | 34% (inactive)
Brc1ccc(C2=CC(c3ccco3)n3ncnc3N2)cc1 (stereo not drawn) | 33% (inactive)
O=C(COc1cc(Cl)c(Cl)cc1Cl)NC(=O)NC1CCCC1 | -6.2% (inactive)
N#CC(=C1SC=CS1)c1nc(-c2ccccc2)cs1 | 65.1% (active)
Brc1cccc(-c2nnc3n2CCC3)c1 | -4.8% (inactive)
Cc1nc([N+](=O)[O-])nn1C12CC3CC(CC(Br)(C3)C1)C2 | 15.2% (inactive)
COCC(=O)Nc1ccc(Br)cc1 | 13% (inactive)
COc1ccccc1-c1nc(C(F)(F)F)c(OC)o1 | -4.3% (inactive)
Cc1nc(-c2ccc(NC(=O)c3cccs3)cc2)cs1 | 12.8% (inactive)
COc1ccc(C2SCCN2S(=O)(=O)c2ccccc2)cc1OC (stereo not drawn) | 48.2% (inactive)
COc1ccc(-c2c(C(C)=O)c(C)nc3sc4c(=O)n(-c5ccc(C)cc5)nnc4c23)cc1 | 21.7% (inactive)
CC1(C)CC(=O)C(C2=NC(C)(C)Cc3ccccc32)=C(O)C1 | 13.7% (inactive)
COc1ccc(C(=O)Nc2ccc3c(c2)OCO3)cc1OC | 39.8% (inactive)
OC(COc1cccc2ccccc12)CN1CCN(c2ccccn2)CC1 (stereo not drawn) | 88.8% (active)
CSCCC(NC(N)=O)C(=O)N(C)CC(=O)Nc1ccc(C)cc1 (stereo not drawn) | 3.3% (inactive)
O=C(NCc1ccc(Cl)cc1)c1cc2c(nc3sccn32)s1 | 14.8% (inactive)
CCCCSc1nnc(-c2ccc(C)cc2)o1 | 49.4% (inactive)
c1ccc(CSc2ncnc3c2sc2nc(N4CCOCC4)c4c(c23)CCCC4)cc1 | 4% (inactive)
O=C(COc1ccc(F)cc1)N(CC1=CCS(=O)(=O)C1)c1ccccc1 | -5.1% (inactive)
O=C1c2ccccc2C(=O)N1c1ccccc1S(=O)C(F)(F)F (stereo not drawn) | 6.6% (inactive)

SMILES | inhibition
CCCC(=O)N(CCc1ccccc1)Cc1nc2ccccc2c(=O)[nH]1 | 53.5% (active)
CC(CN1CCCCC1)OC(=O)c1ccccc1Cl (stereo not drawn) | 38.8% (inactive)
COc1ccc(C)cc1N(C)C(=O)c1coc(=O)c2ccccc12 | 15.5% (inactive)
CCOC(=O)c1nnn(CC(=O)Nc2cccc(F)c2)c1C(=O)OCC | 95.7% (active)
CC(C)CNC(=O)COC(=O)/C=C/c1ccccc1[N+](=O)[O-] | 2.4% (inactive)
CCCN1C(=O)C(NS(=O)(=O)c2ccc(N)cc2)(C(F)(F)F)C(C(=O)OC)=C1C (stereo not drawn) | 6.9% (inactive)
CCCc1cc(=O)[nH]c(SCC(=O)c2cc(C)n(CCC)c2C)n1 | 29.3% (inactive)
Nc1nonc1-c1nc2ccccc2n1Cc1ccc(F)cc1 | 44.1% (inactive)
CCOc1ccc(-c2cn(S(=O)(=O)c3cccc4nsnc34)nc2N)cc1 | 3.8% (inactive)
Cc1ccc(S(=O)(=O)Nc2ccccc2CNc2c(C)n(C)n(-c3ccccc3)c2=O)cc1 | 95.6% (active)
CCOc1nnc(C)c2c(C)n(-c3cccc(Cl)c3)nc12 | 45.7% (inactive)
Oc1c(C(c2ccccn2)N2CCOCC2)ccc2cccnc12 (stereo not drawn) | -8.6% (inactive)
CCOC(=O)N1CCC(C(N)=O)CC1 | 5.4% (inactive)
O=C(O)C1CC=CCC1C(=O)Nc1ccccc1C(=O)N1CCN(c2ccccc2)CC1 (stereo not drawn) | -10.7% (inactive)
CCn1ncc(C2=NOC(C(=O)Nc3ccccc3C(=O)OC)C2)c1C (stereo not drawn) | 35.2% (inactive)
CC1CCCN(C(C(=O)Nc2ccc(C(C)C)cc2)c2ccc3c(c2)OCO3)C1 (stereo not drawn) | 17.7% (inactive)
CCn1c(SCC(=O)NCC2CCCO2)nc2cc(S(=O)(=O)N3CCCCC3)ccc21 (stereo not drawn) | 11% (inactive)
COn1c(=O)c(=O)n(OC)c2ccccc21 | -6.8% (inactive)
CC(C)c1nnc(NC(=O)C2CCCN2S(=O)(=O)c2ccc(Cl)cc2)s1 (stereo not drawn) | 17.2% (inactive)
O=S(=O)(c1cccs1)N1CCN(Cc2ccccc2)CC1 | 98.1% (active)
COc1cc(Cl)c(S(=O)(=O)N2CCN(Cc3ccc4c(c3)OCO4)CC2)cc1Cl | 36.2% (inactive)
O=C(CN1CCN(c2ncc(C(F)(F)F)cc2Cl)CC1)Nc1ccc2c(c1)OCO2 | 22% (inactive)
Cc1ccc(C(=O)Nc2ccc3c(c2)OCO3)cc1S(=O)(=O)N1CCCCC1 | 92.3% (active)
